# Epigenetic derep: Quantitative High-Throughput Screen for Regulators of Epigenetic Control; Potency, µM (titrated, usually from 53.9 µM), inactives show at the top dose GFP activation, usual class: activators; 280,000 compounds, 0.2% hits; murine LDR cells, GFP reporter derepression, 30 h; note: % of control where 0% means no effect; nearly all actives have a fitted effect of over 60% in size
#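 Murine LDR cells carrying a silenced, genomically integrated CMV-driven GFP reporter were exposed to compound for 30 hours at 37 C. After PBS washes, GFP-positive cells (20–120 um objects) were counted by laser-scanning microplate cytometry.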
# Sfp inh: qHTS Assay for Inhibitors of Bacillus subtilis Sfp phosphopantetheinyl transferase (PPTase). Biochemical Sfp PPTase activity, qHTS. Potency, µM, for inactives: largest response in the series, negative = inhibition, usual class: inhibitors. 310,000 compounds, 3.5% hits. AID 1490, 2009;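 note: the enzyme is Sfp with the accession as filed and its product quenches rhodamine fluorescence; 0% = enzyme reaction without inhibitor and -100% = no enzyme wells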
#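 After 15 min at room temperature with compound, 15 nM Sfp received 5 uM rhodamine-CoA plus 12.5 uM BHQ-2-ybbR (50 mM Hepes pH 7.6, 10 mM MgCl2). Rate came from the fluorescence difference over 30 min, ex 525/em 598 nm.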
# PINK1 modulator: A Quantitative High throughput Screen to Identify Chemical Modulators of PINK1 Expression; PINK1 immunofluorescence, high-content cytometry, 24 h; Potency, µM (series often up to 76.6 µM), for inactives: at the top dose activation (PINK1 increase), usual class: activators; 410,000 compounds, 0.2% hits; AID 624263, 2012; active = well fitted activation curve with a large enough effect; inconclusive = small, poorly fitted or top-dose-only effect; cell line not stated here; note: % of control where 0% means no effect; nearly all actives have a fitted effect of over 65% in size
#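 PINK1 protein, normally rapidly degraded, was detected by immunofluorescence after 24 hour compound treatment of a stable cell line. Titration data (5 concentrations) came from laser-scanning cytometry, with CCCP-treated wells as controls.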
# Gal4-VP16 FLuc: VP16 counterscreen qHTS for inhibitors of ROR gamma transcriptional activity; Drosophila S2 Gal4-VP16 UAS-luciferase, luminescence, 20 h; Potency, µM (doses to about 53.6 µM), inactives show top-dose activity, negative = inhibition, actives largely listed as inhibitors; 310,000 compounds, 3.5% hits;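 note: Gal4-VP16 expression switched on by copper sulfate through the metallothionein promoter; % is set by controls: 0 for no effect and ±100 for the full control effect; nearly all actives have a fitted effect of over 50% in size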
# ClpP mod: qHTS Assay for Activators of ClpP; 340,000 compounds, 1.9% hits; Potency, µM (top dose mostly 57.5 µM), without a hit: at the top dose activity change, negative = active; ATP-dependent Clp protease proteolytic subunit (Bacillus subtilis (strain 168)), P80244; AID 651965, 2013; purified B. subtilis ClpP, FRET peptide cleavage, 20 min; active = well fitted falling curve with a large enough effect; inconclusive = small, poorly fitted or top-dose-only effect; inactive = no such curve, though single readings can be large or run the other way; note: the source files actives as falling curves though it sought activators and does not explain the sign; nearly all actives have a fitted effect of over 65% in size
# Target sequence (P80244 whole entry, looked up): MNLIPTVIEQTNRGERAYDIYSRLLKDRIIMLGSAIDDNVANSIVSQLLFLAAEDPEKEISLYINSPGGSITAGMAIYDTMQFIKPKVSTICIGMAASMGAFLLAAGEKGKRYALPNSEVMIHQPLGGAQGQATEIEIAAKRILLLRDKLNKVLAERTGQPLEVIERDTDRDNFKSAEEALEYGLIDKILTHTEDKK
#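 Purified B. subtilis ClpP, 10 microg/mL final in Tris/HCl pH8 with KCl, BSA, glycerol and Tween-20, cleaved an Abz/nitrotyrosine-quenched decapeptide. Fluorescence (ex 320, em 430) was read at 0 and 20 min at room temperature. Delta was normalized to 5.8 microM ADEP and DMSO/no-enzyme controls.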
# RORg inh: qHTS for inhibitors of ROR gamma transcriptional activity. Drosophila S2 Gal4-RORgamma UAS-luciferase reporter, 20 h. Potency, µM (titrated, usually from 53.6 µM), for the others: top-dose activity change, negative = inhibition, actives largely listed as inhibitors. 310,000 compounds, 5.4% hits. AID 2551, 2010; note: % is set by controls: 0 for no effect and ±100 for the full control effect; nearly all actives have a fitted effect of over 60% in size
# Target sequence (P51450 whole entry, looked up, the tested form may be a part): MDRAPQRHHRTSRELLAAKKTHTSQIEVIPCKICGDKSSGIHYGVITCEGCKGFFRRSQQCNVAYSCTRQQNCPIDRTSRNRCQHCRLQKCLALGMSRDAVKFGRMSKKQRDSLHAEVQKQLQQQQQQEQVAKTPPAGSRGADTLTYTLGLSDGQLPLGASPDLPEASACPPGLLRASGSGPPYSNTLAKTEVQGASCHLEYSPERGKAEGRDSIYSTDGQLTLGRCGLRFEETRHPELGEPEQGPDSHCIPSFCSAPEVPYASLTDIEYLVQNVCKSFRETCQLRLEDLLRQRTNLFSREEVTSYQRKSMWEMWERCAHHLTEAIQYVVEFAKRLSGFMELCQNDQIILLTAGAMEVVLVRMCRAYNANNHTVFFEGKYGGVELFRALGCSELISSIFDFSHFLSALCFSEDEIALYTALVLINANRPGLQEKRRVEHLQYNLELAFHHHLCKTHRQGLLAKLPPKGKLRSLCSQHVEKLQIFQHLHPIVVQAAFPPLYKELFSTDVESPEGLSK
#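 Drosophila Schneider cells stably carrying a metallothionein-driven Gal4 DBD–ROR gamma fusion and a UAS-Photinus luciferase reporter were exposed to compound for 1 hr, then induced with copper sulfate (700 uM final) for 20 hr at ambient temperature before luminescence reading.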
# The depositor's hits bear a star; ? = inconclusive; / = not tested or not shown; ! = not confirmed by another sample; [ ] = dose if it differs, or a comment. Most compounds without a hit are left out; they make up all but 8.1% or so of the library. Unless noted, calls come from the whole dose curve; as a rule, active = well fitted curve in the direction sought with a large enough effect; inconclusive = small, poorly fitted or top-dose-only effect, or another doubt; inactive = no such curve, though single readings can be large; an effect the other way counts as inactive or inconclusive. Potency is the fitted concentration of half-maximal effect.
SMILES,Epigenetic derep,Sfp inh,PINK1 modulator,Gal4-VP16 FLuc,ClpP mod,RORg inh
O=C(O)c1cc(=O)c2cccc(O)c2[nH]1,-1.1%,79.4µM*!,0.0%,2.6%,/,3.1%
O=C1c2ccccc2C(=O)c2[nH]c(=O)[nH]c21,/,-2.3%,-1.7%,7.08µM*,/,3.98µM*
COc1cc(OC)cc(C(=O)NNc2nc3cc4c(cc3s2)OCO4)c1,3.2%,79.4µM*,-0.8%,12.6µM*,1.1%,4.47µM*
C=CCn1c(C)c(C(C)=O)cc(NC(=O)c2ccccc2)c1=O,0.9%,1.8%,-0.2%,-7.8%,/,1.4%
COc1cc2nc(N3CCCC(O)C3)c(CNCc3ccccc3F)cc2c(OC)c1OC (stereo unspecified),/,/,1.9%,/,/,/
CC1CC1C(=O)Nc1nc(-c2ccccn2)cs1 (stereo unspecified),0.1%,25.1µM*,1.8%,?,65.0%,11.2µM*
CCOCCCNC(=O)c1ccc2c(=O)n(CCCOCC)c(=S)[nH]c2c1,2.2%,10.5%,2.1%,0.0%,/,-9.0%
Cc1noc(NS(=O)(=O)c2ccc(NC(=O)CSc3nc4c(cc3C#N)CCC4)cc2)c1C,-1.0%,50.1µM*,1.2%,3.9%,1.8%,-32.0%
Nc1nonc1C(=O)N/N=C/c1ccc(-c2cccc(C(=O)O)c2)o1,-0.5%,56.2µM*,/,-9.3%,/,-4.6%
CC(C)[C@H](NC(=O)c1ccccc1Cl)C(=O)Nc1nc(-c2ccccn2)cs1,1.3%,?,4.6%,?,-1.4%,7.94µM*
CCC1C/C(=C\c2cc(OC)c(OC)cc2OC)C(=O)/C(=C/c2cc(OC)c(OC)cc2OC)C1 (stereo unspecified),/,56.2µM*,-3.2%,-21.1%,-1.4%,23.6%
CCOC(=O)CN(C)C(=O)CCc1nnc(-c2ccsc2)o1,0.0%,22.0%,-0.3%,?,/,14.1µM*
CCc1ccc(CNC(=O)c2cnc3sc(N4CCCCC4)nn3c2=O)cc1,-1.0%,/,-0.9%,/,?,/
COc1ccc(-c2nc3ccccc3c(=O)n2NC(=S)N(C)C)cc1,0.0%,17.8µM*,0.7%,1.4%,-1.3%,30.1%
C=CCc1cccc(/C=N/NC(=O)C(=O)Nc2ccc(C)cc2)c1O,0.0%,12.6%,0.0%,11.2µM*,/,2.24µM*
COc1ccc(NC(=S)NC(C)Cc2cccs2)cc1 (stereo unspecified),?,-7.2%,-1.0%,2.82µM*,2.4%,14.1µM*
COc1ccc(N2C(=O)CC(Sc3nc4ccccc4s3)C2=O)cc1 (stereo unspecified),-1.1%,7.1%,0.6%,?,/,5.01µM*
CC(=O)c1sc2nc(-c3ccco3)ccc2c1N,6.8%,22.4µM*,-2.4%,-14.6%,/,26.3%
CCc1ccc2oc(-c3ccc(NC(=O)c4cccc(Cl)c4Cl)cc3)nc2c1,3.2%,/,11.7%,/,4.1%,/
COCCN1CCN(C(=O)c2cnn(-c3nccc(-c4ccccc4F)n3)c2-c2ccco2)CC1,/,/,0.1%,/,/,/
O=[N+]([O-])c1cc(-c2nc(-c3ccccc3)no2)ccc1NC1CCCCC1,-4.5%,/,14.6%,/,2.7%,/
CCOC(=O)COc1c(Cl)cc(C2NC(=S)NC(c3ccccc3)=C2C(C)=O)cc1OC (stereo unspecified),0.9%,-4.6%,5.4%,-12.8%,0.8%,-25.7%
COC1=C(c2ccccc2)C(=O)c2ccccc2C1=O,-4.3%,2.9%,6.4%,-17.7%,/,-15.6%
COc1cccc(-c2nc3cc4c(cc3cc2CN(C(=O)c2cccs2)C2CC2)CCC4)c1OC,/,/,6.3%,/,/,/
CCCCCCCC(=O)N/N=C(/C)c1c(O)cc(C)oc1=O,-3.6%,8.7%,27.0%[38.3 µM],22.4µM*,1.3%,8.91µM*
SMILES,Epigenetic derep,Sfp inh,PINK1 modulator,Gal4-VP16 FLuc,ClpP mod,RORg inh
CCC(=O)NC(=S)Nc1cccc(NC(=O)CC)c1,0.0%,6.6%,2.8%,2.9%,-3.4%,-20.7%
Cc1ccc(-c2ccc(CCC(=O)O)n2-c2cccc(C)c2C)cc1,0.3%,/,-1.1%,/,-28.5%,/
CCOC(=O)C1=C(CN2CCC(C(=O)OCC)CC2)NC(=O)NC1c1ccc(Cl)cc1 (stereo unspecified),-1.4%,/,1.4%,/,-2.4%,/
O=C(NCCc1ccccc1)/C(=C/c1ccco1)c1ccccc1,-3.0%,6.31µM*,2.1%,?,0.7%,19.5%
O=C(CCCN1C(=O)/C(=C\c2cccs2)SC1=S)Nc1cccc(C(=O)O)c1,4.5%,4.0%,-0.3%,-20.6%,/,13.3%
COc1ccc(OCC(=O)Nc2ccc(C(=O)OCc3cc(=O)n4nc(C)sc4n3)cc2)cc1,-2.4%,/,3.8%,/,4.6%,/
O=C(Nc1ccc(Cl)cc1)c1nc[nH]c1C(=O)NCCN(CCNC(=O)c1[nH]cnc1C(=O)Nc1ccc(Cl)cc1)CCNC(=O)c1[nH]cnc1C(=O)Nc1ccc(Cl)cc1,/,/,-0.4%,/,?,/
COc1cc2c(cc1NC(=O)COC(=O)[C@@H](NC(=O)c1ccccc1)C(C)C)oc1ccccc12,0.0%,2.0%,0.1%,?,?,8.91µM*
O=C(Nc1nnc(-c2ccco2)o1)c1ccc([N+](=O)[O-])s1,2.4%,-11.2%,1.9%,2.82µM*,?,0.891µM*
Cc1cc(Cl)n2c(nc3ccccc32)c1C#N,0.0%,-2.8%,-1.0%,?,-4.0%,3.16µM*
CCOc1cc(CNc2ccc(N3CCOCC3)cc2)cc(Br)c1OCC,0.2%,-23.5%,13.6%,-17.7%,1.7%,165.6%
CCN(C(C)=O)c1cccc2ccccc12,0.7%,13.2%,2.4%,-0.1%,-6.8%,7.9%
CCOc1ccc2nc(N/C(N)=N/S(=O)(=O)c3ccc(C)cc3)nc(C)c2c1,/,/,2.1%,/,?,/
CC(C)c1ccc(CNc2nc(-c3ccco3)nn2S(=O)(=O)c2ccc3ccccc3c2)cc1,2.4%,/,0.2%,/,-4.5%,/
O=c1[nH]c2cc3c(cc2cc1C(c1nnnn1CC1CCCO1)N1CCCCCC1)OCCO3 (stereo unspecified),3.2%,1.0%,-1.4%[38.3 µM],7.0%,31.6µM*,15.4%
Clc1ccc(-c2csc(NNC3=NCCCCC3)n2)cc1,1.4%,56.2µM*,17.1%,?,-2.8%,5.62µM*
CCN(CC)c1ccc(-c2nnc(SCC(=O)Nc3ccccc3C#N)n2-c2ccccc2)cc1,-1.1%,17.1%,-1.6%,-25.3%,?,17.8µM*
Cc1ccc(-c2nnc(SCC(=O)NC(C)(C)C)nc2-c2ccc(C)cc2)cc1,9.8%,/,3.1%,/,1.3%,/
C=CCNc1nnc(SC2CC(=O)N(c3ccc(OC)cc3)C2=O)s1 (stereo unspecified),0.0%,?,4.4%[38.3 µM],12.6µM*,-3.0%,4.47µM*
COc1cc2c(NC3CCN(C)CC3)nc(N3CCCN(C)CC3)nc2cc1OCC1CCCCN1 (stereo unspecified),/,/,-0.3%,/,4.1%,/

# Bioassay records from PubChem BioAssay.
